ChEMBL document CHEMBL1961873, “Compounds: GSK PKIS; Assays: Nanosyn kinase panel” (2012)

How the values were obtained:
[1] = target: Serine/threonine-protein kinase 26 (Homo sapiens) (UniProt Q9P289); conditions: at 1 µM;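 also: mean inhibition of MST4 kinase activity, reported from the GSK PKIS inhibitor-set screening panel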
[2] = target: Serine/threonine-protein kinase PAK 1 (Homo sapiens) (UniProt Q13153); conditions: at 0.1 µM
[3] = target: Serine/threonine-protein kinase PAK 1 (Homo sapiens) (UniProt Q13153); conditions: at 1 µM
[4] = target: Serine/threonine-protein kinase PAK 2 (Homo sapiens) (UniProt Q13177); conditions: at 0.1 µM
[5] = target: Serine/threonine-protein kinase PAK 2 (Homo sapiens) (UniProt Q13177); conditions: at 1 µM
[6] = target: Serine/threonine-protein kinase PAK 3 (Homo sapiens) (UniProt O75914); conditions: at 0.1 µM
[7] = target: Serine/threonine-protein kinase PAK 3 (Homo sapiens) (UniProt O75914); conditions: at 1 µM
[8] = target: Serine/threonine-protein kinase PAK 5 (Homo sapiens) (UniProt Q9P286); conditions: at 1 µM
[9] = target: Serine/threonine-protein kinase PAK 6 (Homo sapiens) (UniProt Q9NQU5); conditions: at 0.1 µM;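 also: mean PAK6 inhibition reported from the GSK PKIS screen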
[10] = target: Serine/threonine-protein kinase PAK 5 (Homo sapiens) (UniProt Q9P286); conditions: at 0.1 µM

Chain of Serine/threonine-protein kinase PAK 6 (Homo sapiens) (Q9NQU5 whole entry, looked up): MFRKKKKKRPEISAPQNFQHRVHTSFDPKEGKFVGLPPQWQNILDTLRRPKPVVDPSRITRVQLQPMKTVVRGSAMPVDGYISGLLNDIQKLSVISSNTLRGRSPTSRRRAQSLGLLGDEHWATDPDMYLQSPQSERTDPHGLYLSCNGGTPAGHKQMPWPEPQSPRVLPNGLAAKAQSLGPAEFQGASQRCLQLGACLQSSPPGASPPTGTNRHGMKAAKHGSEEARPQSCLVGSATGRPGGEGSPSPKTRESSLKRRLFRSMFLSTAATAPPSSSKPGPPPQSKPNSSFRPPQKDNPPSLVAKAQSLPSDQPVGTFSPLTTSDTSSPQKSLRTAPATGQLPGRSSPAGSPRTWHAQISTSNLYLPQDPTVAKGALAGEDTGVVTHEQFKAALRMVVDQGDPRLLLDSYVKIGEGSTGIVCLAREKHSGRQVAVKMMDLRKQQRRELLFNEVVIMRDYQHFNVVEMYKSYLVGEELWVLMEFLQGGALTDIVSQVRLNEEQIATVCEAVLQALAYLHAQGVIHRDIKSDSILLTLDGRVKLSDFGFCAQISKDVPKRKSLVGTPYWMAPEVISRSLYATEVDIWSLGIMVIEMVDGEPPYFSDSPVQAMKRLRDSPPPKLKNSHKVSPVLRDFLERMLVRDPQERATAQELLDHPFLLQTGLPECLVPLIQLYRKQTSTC
Chain of Serine/threonine-protein kinase 26 (Homo sapiens) (Q9P289 2-416 limits assumed): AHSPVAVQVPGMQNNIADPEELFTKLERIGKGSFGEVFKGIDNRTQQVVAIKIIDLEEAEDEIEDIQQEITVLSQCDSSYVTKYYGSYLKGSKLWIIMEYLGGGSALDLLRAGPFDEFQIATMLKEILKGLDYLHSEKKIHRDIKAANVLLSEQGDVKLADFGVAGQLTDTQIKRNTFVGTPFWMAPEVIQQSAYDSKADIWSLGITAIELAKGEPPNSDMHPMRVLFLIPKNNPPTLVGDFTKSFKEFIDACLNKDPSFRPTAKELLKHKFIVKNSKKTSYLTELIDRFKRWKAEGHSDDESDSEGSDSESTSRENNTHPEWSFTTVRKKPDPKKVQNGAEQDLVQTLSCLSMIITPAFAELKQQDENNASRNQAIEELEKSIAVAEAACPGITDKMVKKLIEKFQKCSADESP
Chain of Serine/threonine-protein kinase PAK 1 (Homo sapiens) (Q13153 whole entry): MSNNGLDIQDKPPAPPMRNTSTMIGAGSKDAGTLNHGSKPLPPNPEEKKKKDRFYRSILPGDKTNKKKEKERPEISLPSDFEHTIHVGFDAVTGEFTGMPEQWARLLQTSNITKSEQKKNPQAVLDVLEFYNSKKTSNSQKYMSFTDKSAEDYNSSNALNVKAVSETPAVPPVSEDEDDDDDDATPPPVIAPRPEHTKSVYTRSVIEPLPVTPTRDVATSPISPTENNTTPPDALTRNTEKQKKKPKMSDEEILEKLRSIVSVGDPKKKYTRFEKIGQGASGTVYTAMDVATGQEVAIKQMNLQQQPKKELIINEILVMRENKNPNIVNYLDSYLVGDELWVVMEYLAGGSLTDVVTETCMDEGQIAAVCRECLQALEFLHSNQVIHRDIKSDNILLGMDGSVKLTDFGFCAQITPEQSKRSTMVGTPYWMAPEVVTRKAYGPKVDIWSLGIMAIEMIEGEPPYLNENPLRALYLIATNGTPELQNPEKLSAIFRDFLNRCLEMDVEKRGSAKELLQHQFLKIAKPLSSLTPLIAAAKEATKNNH
Chain of Serine/threonine-protein kinase PAK 5 (Homo sapiens) (Q9P286 whole entry, looked up): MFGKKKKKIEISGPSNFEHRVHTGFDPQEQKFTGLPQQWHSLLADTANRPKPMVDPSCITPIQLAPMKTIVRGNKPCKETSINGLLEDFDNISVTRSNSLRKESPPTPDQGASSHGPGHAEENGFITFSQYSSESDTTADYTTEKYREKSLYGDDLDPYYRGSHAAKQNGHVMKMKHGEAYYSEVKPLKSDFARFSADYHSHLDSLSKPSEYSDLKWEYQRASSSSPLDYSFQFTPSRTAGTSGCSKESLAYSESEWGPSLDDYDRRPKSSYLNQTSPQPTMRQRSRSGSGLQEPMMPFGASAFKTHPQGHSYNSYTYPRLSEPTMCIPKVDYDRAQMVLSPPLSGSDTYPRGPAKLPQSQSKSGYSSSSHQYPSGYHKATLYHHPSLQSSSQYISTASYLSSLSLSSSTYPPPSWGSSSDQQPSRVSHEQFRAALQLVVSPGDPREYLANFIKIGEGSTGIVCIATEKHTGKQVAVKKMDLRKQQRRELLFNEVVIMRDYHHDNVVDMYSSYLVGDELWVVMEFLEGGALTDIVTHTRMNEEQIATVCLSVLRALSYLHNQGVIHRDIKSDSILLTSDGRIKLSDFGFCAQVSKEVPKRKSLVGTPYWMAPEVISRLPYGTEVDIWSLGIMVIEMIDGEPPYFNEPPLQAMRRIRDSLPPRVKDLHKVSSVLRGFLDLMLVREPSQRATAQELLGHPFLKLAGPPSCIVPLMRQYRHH
Chain of Serine/threonine-protein kinase PAK 2 (Homo sapiens) (Q13177 whole entry): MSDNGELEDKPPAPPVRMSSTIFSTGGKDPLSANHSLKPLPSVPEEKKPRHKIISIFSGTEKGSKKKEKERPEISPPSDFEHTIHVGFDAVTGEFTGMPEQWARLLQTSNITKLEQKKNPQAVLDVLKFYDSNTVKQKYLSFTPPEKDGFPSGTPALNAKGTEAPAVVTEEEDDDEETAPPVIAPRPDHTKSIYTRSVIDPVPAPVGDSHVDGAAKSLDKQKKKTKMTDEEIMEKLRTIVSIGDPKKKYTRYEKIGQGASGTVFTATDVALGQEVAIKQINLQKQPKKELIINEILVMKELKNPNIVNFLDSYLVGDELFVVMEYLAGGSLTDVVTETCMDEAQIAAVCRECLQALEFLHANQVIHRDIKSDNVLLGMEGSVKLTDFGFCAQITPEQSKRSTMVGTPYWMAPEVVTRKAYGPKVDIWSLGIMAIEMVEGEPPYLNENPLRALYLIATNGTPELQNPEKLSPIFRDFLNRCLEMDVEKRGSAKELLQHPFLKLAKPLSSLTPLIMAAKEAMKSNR
Chain of Serine/threonine-protein kinase PAK 3 (Homo sapiens) (O75914 whole entry, looked up): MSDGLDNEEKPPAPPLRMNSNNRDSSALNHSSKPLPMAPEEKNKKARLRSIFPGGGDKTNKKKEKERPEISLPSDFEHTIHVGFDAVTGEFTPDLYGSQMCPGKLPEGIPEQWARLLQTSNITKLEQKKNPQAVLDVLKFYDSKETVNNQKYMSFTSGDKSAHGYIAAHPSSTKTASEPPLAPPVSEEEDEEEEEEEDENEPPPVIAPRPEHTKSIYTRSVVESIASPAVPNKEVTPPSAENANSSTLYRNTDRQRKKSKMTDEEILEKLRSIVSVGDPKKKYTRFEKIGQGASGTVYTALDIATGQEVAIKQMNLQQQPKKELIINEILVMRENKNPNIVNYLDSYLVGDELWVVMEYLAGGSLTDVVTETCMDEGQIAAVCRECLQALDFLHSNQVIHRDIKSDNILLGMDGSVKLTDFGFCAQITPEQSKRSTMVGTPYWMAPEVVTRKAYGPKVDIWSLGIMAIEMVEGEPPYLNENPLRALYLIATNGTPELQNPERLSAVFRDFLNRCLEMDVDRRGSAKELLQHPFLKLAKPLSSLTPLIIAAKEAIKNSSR

Row | Compound | inhibition [1] [%] | inhibition [2] [%] | inhibition [3] [%] | inhibition [4] [%] | inhibition [5] [%] | inhibition [6] [%] | inhibition [7] [%] | inhibition [8] [%] | inhibition [9] [%] | inhibition [10] [%]
1 | NCc1ccc(-c2nc(-c3ccc(Cl)c(O)c3)c(-c3ccncc3)[nH]2)cc1 | 0.12 | 1.09 | 2.83 | -1.23 | -1.01 | -0.7 | -0.37 | -6.81 | 7.6 | –
2 | COc1cc2ncn(-c3cc(OCc4ccccc4C(F)(F)F)c(C(N)=O)s3)c2cc1OC | – | 3.79 | 7.26 | 1.94 | 1.77 | 5.55 | 5.02 | 2.59 | -0.96 | 1.8
3 | CN(C)c1cc2c(Nc3ccc4nc(Cc5ccccc5)[nH]c4c3)ncnc2cn1 | -0.63 | 8.36 | 8.45 | 2.07 | 1.52 | 6.44 | 7.25 | -7.55 | 7.15 | 9.58
4 | Cc1nn(C)c2cc(N(C)c3ccnc(Nc4cccc(S(N)(=O)=O)c4)n3)ccc12 | 2.03 | 5.87 | 4.55 | 0.68 | 1.06 | -1.47 | 2.95 | 5.34 | -4.18 | –
5 | Nc1nc(-c2ccc3c(c2)C(=Cc2cc(Br)c(O)c(Br)c2)C(=O)N3)cs1 | 15.5 | 2.87 | -1.51 | -2.22 | -1.94 | -4.94 | -1.99 | -3.15 | -5.26 | –
6 | COC(=O)Nc1nc2cc(Oc3ccc(NC(=O)Nc4cccc(C(=O)O)c4)cc3)ccc2[nH]1 | 3.41 | 0.04 | 2.31 | -0.12 | -0.31 | 0 | 0.98 | 3.29 | 3.13 | 7.82
7 | COC(=O)Nc1nc2cc(Oc3cccc(NC(=O)Nc4cc(C(F)(F)F)ccc4F)c3)ccc2[nH]1 | 1.92 | 3.97 | -1.03 | -1.19 | 0.23 | -1.11 | -1.11 | -5.17 | 6.44 | 0.91
8 | COc1cc(C)c(NC(=O)CN(C)C)cc1Nc1nc(Nc2cccc(F)c2C(N)=O)c2cc[nH]c2n1 | -2.75 | 2.74 | 3.36 | 1.54 | 1.5 | 1.84 | 2.37 | -5.11 | 5.11 | -4.59
9 | CS(=O)(=O)CCN(CC#N)Cc1ccc(-c2ccc3ncnc(Nc4ccc(OCc5cccc(F)c5)c(Cl)c4)c3c2)o1 | 0.46 | 1.88 | 4.88 | 0.62 | 0.16 | 2.04 | 4.29 | -0.85 | -6.8 | 0.28
10 | COc1ccc(-c2coc3ncnc(N)c23)cc1 | 1.26 | 8.03 | 7.01 | 1.73 | 1.44 | 4.88 | 4.26 | -5.35 | -2.56 | –
11 | CC1=C(C(=O)Nc2ccc3[nH]ncc3c2)C(c2ccc3ccccc3c2)CC(=O)N1 (stereo not given) | -3.47 | 0.76 | 4.95 | -0.2 | 2.46 | 2.14 | 0.85 | 3.39 | -2.35 | -1.65
12 | CCn1c(-c2nonc2N)nc2ccncc21 | 0.2 | 6.53 | 2.38 | -0.38 | 1.82 | 0.96 | 1.02 | -8.04 | -9.63 | -6.36
13 | CC1=C(C(=O)Nc2ccc3[nH]ncc3c2)C(c2ccc(Cl)c(Cl)c2)CC(=O)N1 (stereo not given) | -1.05 | 2.74 | 3.36 | 0.48 | -0.06 | 0.86 | 0.53 | -3.2 | 6.11 | 4.97
14 | COc1cc2ncn(-c3cc(O[C@H](C)c4ccccc4Cl)c(C(N)=O)s3)c2cc1OC | – | 6.45 | 4.82 | 0.59 | 0.45 | 4.18 | 6.53 | 3.97 | 0.91 | 7.14
15 | c1cnn2ncc(-c3ccnc(Nc4ccc5c(c4)OCCO5)n3)c2c1 | -0.78 | 3.98 | 4.56 | 4.04 | 3.37 | 4.71 | 4.73 | 14.7 | 2.92 | 8.91
16 | COc1cccc(-n2ncc3c(N/N=C/c4cccc(F)c4)ncnc32)c1 | 2.84 | 6.15 | 6.44 | 0.05 | 0.67 | 1.51 | 2.17 | -8.07 | 12.7 | -1.62
17 | Cc1cccc(-c2n[nH]cc2-c2ccc3ncccc3n2)n1 | 2.02 | -2.12 | 3.22 | -2.02 | -0.91 | 0.55 | 1.22 | -3.76 | -5.68 | -7.66

Row | Compound | inhibition [1] [%] | inhibition [2] [%] | inhibition [3] [%] | inhibition [4] [%] | inhibition [5] [%] | inhibition [6] [%] | inhibition [7] [%] | inhibition [8] [%] | inhibition [9] [%] | inhibition [10] [%]
18 | O=C1NC(=O)C(c2ccccc2Cl)=C1Nc1cccc(O)c1 | 2.65 | 3.51 | 3.76 | 1.94 | 1.62 | 2.51 | 3.3 | -1.3 | -0.02 | 11.9
19 | NC(=O)c1cccc(Nc2nccc(Nc3cccc4[nH]ncc34)n2)c1 | 2.8 | -5.7 | -0.69 | -3.16 | -0.55 | -3.68 | -3.07 | 13.4 | 3.11 | -1.09
20 | Nc1ncnc2occ(-c3ccc(NC(=O)Nc4cc(C(F)(F)F)cc(C(F)(F)F)c4)cc3)c12 | – | 4.71 | 3.65 | 2.1 | 0.99 | 2.26 | 3.84 | 4.07 | 1.06 | 1.39
21 | COc1ccc(-c2nn3ncccc3c2-c2ccnc(Nc3ccc(Cl)c(C(F)(F)F)c3)n2)cc1 | 0.3 | 2.46 | 0.59 | -0.08 | 0.63 | 2.32 | 2.56 | -1.65 | -0.34 | 1.71
22 | Fc1cccc(COc2ccc(Nc3ncnc4cc(-c5ccc[nH]5)sc34)cc2Cl)c1 | 3.26 | 5.46 | 5.78 | -0.06 | -0.55 | – | 1.96 | -0.78 | -2.21 | –
23 | CCn1c(-c2nonc2N)nc2cncc(C(=O)N3CCNCC3)c21 | 1.91 | 9.41 | 15.3 | 3.6 | 4.45 | 7.27 | 9.28 | 8.13 | -5.05 | 6.95
24 | CCn1c(-c2nonc2N)nc2c(N3CCCC3)nccc21 | 0.92 | 3.59 | -4.47 | -2.37 | -1.78 | -2.72 | -1.25 | – | 8.95 | -6.88
25 | Cc1nnc(-c2ccc(C)c(-c3ccc(C(=O)Nc4cccc(C#N)c4)cc3)c2)o1 | -0.56 | 5.8 | 1.41 | 0.71 | 0.48 | 2.48 | 2.15 | -1.12 | -9.89 | 0.22
26 | COc1cc2c(cc1Nc1nc(N3CCc4ccccc43)c3cc[nH]c3n1)N(C(=O)CN(C)C)CC2 | 4.16 | 3.44 | 4.36 | 0.89 | 1.19 | 1.31 | 2.24 | -1.41 | -3.46 | 0.19
27 | O=C(Nc1n[nH]c2nc(-c3ccco3)c(Br)cc12)C1CC1 | -2.34 | 4.84 | 6.66 | 2.69 | 3.61 | 3.75 | 3.54 | -1.99 | 0.11 | -1.27
28 | NS(=O)(=O)c1cccc(-c2ccc3c(NC(=O)C4CC4)n[nH]c3c2)c1 | – | -1.17 | 0.04 | -1.52 | -1.15 | -2.1 | -0.67 | -5.95 | 2.48 | 7.33
29 | CCn1c(-c2nonc2N)nc2cncc(C(=O)N3CC[C@H](N)C3)c21 | 1.04 | 10.1 | 8.87 | 1 | 1.51 | 5.01 | 4.59 | 0.61 | -1.48 | –
30 | CS(=O)(=O)CCNCc1ccc(-c2ccc3ncnc(Nc4ccc(OCc5cccc(F)c5)c(C(F)(F)F)c4)c3c2)o1 | -0.76 | 6.77 | 8.2 | 1.44 | 1.87 | 4.46 | 3.99 | -0.07 | -1.22 | –
31 | Cc1ccc(NC(=O)c2ccnc(N3CCCC3)c2)cc1-c1ccc(C(=O)NCC2CC2)cc1 | 6.65 | 5.46 | 8.39 | 1.66 | 0.96 | 4.52 | 5.08 | -5.63 | -2.61 | -9.56
32 | O=C1NC(=O)C(c2cccc(Cl)c2)=C1Nc1ccc(O)c(Cl)c1 | 11.2 | 2.76 | 4.48 | 0.61 | -0.45 | 1.1 | 1.4 | – | 3.63 | –
33 | Cc1cc(O)cc(C)c1/C=C/c1cncc(-c2nn[nH]n2)c1 | 0.45 | 6.83 | 7.1 | 2.28 | 2.67 | 4.55 | 5.43 | -1.45 | 7.17 | 1.47
34 | CCCN1CCC(Oc2cc(Nc3nc(Nc4cccc(F)c4C(N)=O)c4cc[nH]c4n3)c(OC)cc2Cl)CC1 | 2.1 | -3.06 | 1.83 | -1.01 | -0.56 | -0.46 | -0.24 | 3.44 | 2.36 | 6.57
